Assay results taken from PubChem BioAssay (NCI).
About 83,000 compounds went through this panel and 20% of them were active in at least one assay; those are over-represented in the sample as a whole.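 Compound tested at a single concentration for 48 hours in 96-well plates; a percent growth value below 10 was scored as active.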 A number with no mark means an inactive call. Active and inactive are the calls of the source.

The compounds below were run on HS 578T breast (assay: NCI-60 one-dose screen, 48 h (100 = growth as untreated, 0 = no growth, -100 = all killed)). Settings: 10 µM.

SMILES	growth
C=CCN(CC=C)C(=O)[C@H](CC)[C@@H]1CC[C@@H](C)[C@@H]([C@H](C)[C@@H](O)[C@@H](C)C(=O)[C@H](CC)C2O[C@]3(C=C[C@@H](O)[C@]4(CC[C@@](C)([C@H]5CC[C@](O)(CC)[C@H](C)O5)O4)O3)[C@H](C)C[C@@H]2C)O1 (stereo partly drawn)	13.4%
O=C1CCn2c1c(O)c1ccccc1c2=O	93.6%
COc1ccc(-c2cc(-c3ccccc3)nc(SCCCCCCC(=O)NO)n2)cc1	54%
Cc1ccc(NC(=S)NNC(=S)Nc2ccc(C)cc2)cc1	78.4%
c1cncc(-c2csc(-c3c[nH]c4ccccc34)n2)c1	90.6%
CN(C)CCOc1cccc(-c2nc3sccn3c2-c2ccnc(S(C)(=O)=O)n2)c1	86.4%
CC(C)(C)c1ccc(S(=O)(=O)N[C@H]2CC[C@H]3[C@@H]4CCc5cc(OS(=O)(=O)O)ccc5[C@H]4CC[C@]23C)cc1	66.5%
Nc1nccc(OCCO)n1	107%
CC(C)c1ccc(C(C)C(=O)N(CC2=C(C(C)c3ccccn3)c3ccccc3C2)C(C)C)cc1 (stereo not drawn)	47.4%
Cc1c2cnccc2c(C)c2c1c1cc(O)ccc1n2C(C)C	3.64% (active)
CCc1ccc(C2=NN(c3ccc(S(C)(=O)=O)cc3)C(=O)CC2)cc1	-0.675% (active)
COc1cc2c(cc1NC(=O)C(Cl)Cl)-c1ccc(NC(=O)C(Cl)Cl)cc1C2	13.6%
COc1cc(/C=C2\CCCC3=C2NC(N)=NC3c2cc(OC)c(OC)c(OC)c2)cc(OC)c1OC (stereo not drawn)	37%
